Data as given in ChEMBL document CHEMBL1961873, “Compounds: GSK PKIS; Assays: Nanosyn kinase panel” (2012).

Test system: Mast/stem cell growth factor receptor Kit (Homo sapiens), P10721 [T670I]
Conditions: at 0.1 µM

Sequence of Mast/stem cell growth factor receptor Kit (Homo sapiens), P10721 [T670I] (P10721 whole entry T670I): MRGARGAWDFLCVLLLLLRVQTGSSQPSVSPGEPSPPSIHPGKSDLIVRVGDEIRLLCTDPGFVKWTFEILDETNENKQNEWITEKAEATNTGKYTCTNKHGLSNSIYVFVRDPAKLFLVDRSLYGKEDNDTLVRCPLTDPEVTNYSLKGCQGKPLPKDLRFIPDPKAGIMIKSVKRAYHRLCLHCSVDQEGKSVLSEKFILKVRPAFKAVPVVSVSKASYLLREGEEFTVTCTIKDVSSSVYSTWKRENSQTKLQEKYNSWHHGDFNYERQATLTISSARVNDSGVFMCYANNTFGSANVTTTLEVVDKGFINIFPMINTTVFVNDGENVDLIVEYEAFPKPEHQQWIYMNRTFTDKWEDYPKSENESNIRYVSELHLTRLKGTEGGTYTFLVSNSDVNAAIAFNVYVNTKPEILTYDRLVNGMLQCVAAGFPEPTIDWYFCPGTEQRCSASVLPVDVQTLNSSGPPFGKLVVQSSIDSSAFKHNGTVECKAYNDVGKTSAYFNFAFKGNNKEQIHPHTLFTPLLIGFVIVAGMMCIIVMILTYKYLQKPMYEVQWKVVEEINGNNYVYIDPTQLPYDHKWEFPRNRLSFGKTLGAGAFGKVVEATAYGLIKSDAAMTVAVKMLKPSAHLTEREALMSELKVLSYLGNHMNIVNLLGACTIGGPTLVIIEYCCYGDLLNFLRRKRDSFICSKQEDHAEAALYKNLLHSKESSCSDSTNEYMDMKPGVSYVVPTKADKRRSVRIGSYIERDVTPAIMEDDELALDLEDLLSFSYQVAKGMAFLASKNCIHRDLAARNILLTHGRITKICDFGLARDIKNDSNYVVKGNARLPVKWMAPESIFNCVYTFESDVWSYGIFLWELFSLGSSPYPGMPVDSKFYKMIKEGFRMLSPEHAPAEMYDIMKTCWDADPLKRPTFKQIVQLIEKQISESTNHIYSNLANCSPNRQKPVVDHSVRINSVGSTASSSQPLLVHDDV

Row | SMILES | inhibition [%]
1 | N#Cc1c(NC(=O)c2cccc3ccccc23)sc2c1CCCC2 | 2.84
2 | COc1cc(C=NNc2ncnc3c2cnn3-c2ccccc2)ccc1O | 4.5
3 | CC(C)=Cc1cccc2c1/C(=N/Nc1ccc(S(N)(=O)=O)cc1)C(=O)N2 | 5.7
4 | Cc1ccc(NC(=O)c2ccnc(N3CCCC3)c2)cc1-c1ccc(C(=O)NCC2CC2)cc1 | 2.54
5 | Nc1nc(-c2ccc3c(c2)C(=Cc2cc(Br)c(O)c(Br)c2)C(=O)N3)cs1 | -2.39
6 | CS(=O)(=O)CCNCc1ccc(-c2ccc3ncnc(Nc4ccc(OCc5cccc(F)c5)c(C(F)(F)F)c4)c3c2)o1 | 4.9
7 | COc1ccc(-c2coc3ncnc(N)c23)cc1 | 3.49
8 | CCCN1CCC=C(c2ccc(Nc3nc(Nc4ccccc4C(N)=O)c4cc[nH]c4n3)c(C)c2)C1 | 4.53
9 | O=C1NC(=O)C(c2cccc(Cl)c2)=C1Nc1ccc(O)c(Cl)c1 | -1.24
10 | COc1cc2ncn(-c3cc(O[C@H](C)c4ccccc4Cl)c(C(N)=O)s3)c2cc1OC | 5.66
11 | CC1=C(C(=O)Nc2ccc3[nH]ncc3c2)C(c2ccc3ccccc3c2)CC(=O)N1 (stereo not drawn) | 1.53
12 | O=C1NC(=O)C(c2ccc(Cl)cc2)=C1Nc1ccc(Cl)c(C(=O)O)c1 | -0.88
13 | c1cnn2ncc(-c3ccnc(Nc4ccc5c(c4)OCCO5)n3)c2c1 | 49.2
14 | COc1cc2ncn(-c3cc(O[C@@H](C)c4ccccc4Cl)c(C(N)=O)s3)c2cc1OC | 3.02
15 | CCn1c(-c2nonc2N)nc2c(C#CC(C)(C)O)nc(CN3CCCC3)cc21 | -0.82
16 | CCn1c(-c2nonc2N)nc2ccncc21 | 0.62
17 | CNC(=O)c1cncc(/C=C/c2c(Cl)cccc2Cl)c1 | 0.36

Row | SMILES | inhibition [%]
18 | Cc1nnc(-c2ccc(C)c(-c3ccc(C(=O)Nc4cccc(C#N)c4)cc3)c2)o1 | 0.85
19 | CN(C)c1cc2c(Nc3ccc4nc(Cc5ccccc5)[nH]c4c3)ncnc2cn1 | 2.88
20 | Cc1cccc(-c2n[nH]cc2-c2ccc3ncccc3n2)n1 | -0.33
21 | CS(=O)(=O)CCN(CC#N)Cc1ccc(-c2ccc3ncnc(Nc4ccc(OCc5cccc(F)c5)c(Cl)c4)c3c2)o1 | 2.04
22 | CCn1c(-c2nonc2N)nc2c(C#CC(C)(C)O)nc(OC[C@@H](N)c3ccccc3)cc21 | -1.49
23 | CC(=O)Nc1cccc(C#Cc2cncnc2Nc2ccc(OCc3cccc(F)c3)c(Cl)c2)n1 | -1.12
24 | CC1=C(C(=O)Nc2ccc3[nH]ncc3c2)C(c2ccc(Cl)c(Cl)c2)CC(=O)N1 (stereo not drawn) | 0.21
25 | O=C1Nc2ccc(C(=O)c3ccco3)cc2C1=Cc1cc(Cl)c(O)c(Cl)c1 | 2.58
26 | CS(=O)(=O)Nc1ccc(N/C=C2\C(=O)Nc3ccccc32)cc1 | 7.79
27 | COc1cc2ncn(-c3cc(OCc4ccccc4Cl)c(C(N)=O)s3)c2cc1OC | 2.57
28 | Fc1cccc(COc2ccc(Nc3ncnc4sc(-c5cccs5)cc34)cc2Cl)c1 | 1.75
29 | [O-][S+]1CCN(Cc2ccc(-c3ccc4ncnc(Nc5ccc(OCc6ccccc6)c(F)c5)c4c3)o2)CC1 | 0.34
30 | Cc1ccc(C(=O)NC2CCCCC2)cc1-c1ccc(C(=O)NCC2CC2)cc1 | 0.04
31 | Cc1nn(C)c2cc(N(C)c3ccnc(Nc4cccc(S(N)(=O)=O)c4)n3)ccc12 | 5.8
32 | CCN1CCC(CC(=O)Nc2n[nH]c3nc(-c4cccs4)c(Br)cc23)CC1 | -3.78
33 | COc1ccc(-c2nn3ncccc3c2-c2ccnc(Nc3ccc(Cl)c(C(F)(F)F)c3)n2)cc1 | -0.64
